# Source: PubChem
# Many of the other results were omitted from the sample, so hits are more common in it than they were.
# Dicer inh = inhibitors of Dicer pre-microRNA processing, primary screen, biochemical, cat-ELCCA, chemiluminescence; Endoribonuclease Dicer (Homo sapiens), Q9UPY3; cat-ELCCA pre-miR-21 Dicer processing; active compounds read high; z-score at 25 µM; 47,000 tested, 6% active; in the data active = z-score above about 3, passing the limit was not always enough;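 also: plate controls were vehicle for no effect and no enzyme for full effect; higher signal means more uncleaved substrate so more Dicer inhibition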
# An asterisk follows results filed as active.
SMILES,Dicer inh
O=S(=O)(NCc1ccccn1)c1cccc2ccccc12,-0.32
CSc1nnc(-c2ccco2)n1-c1ccc(OCc2ccccc2)cc1,-0.59
OC1=CONN1c1cccc2ncccc12,3.24*
Cc1cc(NNC(=O)c2ccc(Cl)cc2)nc2c1c(C)nn2C,-1.23
COC(=O)C1=C(C)Nc2nc3ccccc3n2C1c1cc(F)cc(F)c1 (stereo unspecified),-0.6
CSc1nn(-c2ccccc2)cc1/C(N)=N/O,6.04*
Cc1ccc(/C(O)=C2/C(=O)C(=O)N(c3ccccc3)C2=S)cc1,0.96
CCCS(=O)(=O)c1cnc(C)nc1N,-0.66
Cc1ccn2c(=O)c(NC(=O)c3ccccc3)cnc2c1,-0.05
FC(F)(F)c1cccc(N2CCN(c3cc(C(F)(F)F)nc4ccccc34)CC2)n1,-1.14
CCN(CC)CC#CC(O)(c1ccccc1)c1ccccc1,0.86
CCOC(=O)C1=C(C)Nc2nc3ccccc3n2C1c1ccccc1C (stereo unspecified),0.04
CCNc1nc(-c2ccc(Cl)cc2)c(-c2ccc(C)cc2)s1,-2.2
CN(C)c1ccc(/C=C/C2=Nc3ccccc3C2(C)C)cc1,-1.06
Oc1ccccc1-c1nc2ccccc2o1,-0.43
CCC(OC(=O)CN1C(=O)C(=O)c2ccccc21)C(=O)Nc1sc2c(c1C#N)CCCC2 (stereo unspecified),0.27
CCCn1c(=O)c(C#N)cn(-c2ccc(Cl)cc2)c1=O,2.59
Cc1oc2ccc(NS(=O)(=O)c3ccccc3)cc2c1C(=O)O,3.44*
CCCCN1C(=O)C2(/C(=C(/O)c3ccc(OC)cc3)C(=O)C(=O)N2CCOC)c2ccccc21 (stereo unspecified),3.67*
CSCCn1c(-c2ccccc2)cc(C(=O)NCc2ccco2)c1C,0.87
Cc1ccc2nc(-c3ccc(N)cc3)[nH]c2c1,4*
Nc1nc2c(-c3ccccc3)c(C(F)(F)F)sc2s1,4.17*
CC(C)c1c(O)nc(SCC(=O)N2CCc3ccccc32)n(-c2ccccc2)c1=O,-1.11
CCC(C)NC(=O)c1cc2n(n1)C(C(F)(F)F)CC(c1ccc3c(c1)OCO3)N2 (stereo unspecified),2.52
COc1ccc2cc(C(=O)c3ccc(Cl)cc3)oc2c1,1.4
SMILES,Dicer inh
S=c1[nH]nc(Cc2ccccc2)n1C1CCCCC1,0.77
Cc1ccc(N=C(C#N)C2=C(O)c3ccccc3C2=O)c(Cl)c1,-1.79
C#Cc1cccc(NCN2C(=O)c3ccccc3C2=O)c1,3.09*
Nc1cc(=O)[nH]c(SCc2ccc(Cl)cc2Cl)n1,-0.88
COc1cccc2c1OC(c1cccc(OC)c1OC)N1N=C(c3ccccc3O)CC21 (stereo unspecified),2.13
O=C1c2oc3ccccc3c(=O)c2C(c2cccc(O)c2)N1Cc1ccccc1Cl (stereo unspecified),1.02
CCCCc1nc(SCC(=O)NC2CCCCC2)n[nH]1,0.32
COC(=O)Cc1nc(NS(=O)(=O)c2cccc(C(F)(F)F)c2)sc1C,0.17
O=C(CCc1ccccc1)Nc1nc2n(n1)C(c1ccc(F)cc1)C=C(c1ccccc1)N2 (stereo unspecified),1.1
c1ccc(CCc2nnc3c4c5c(sc4ncn23)CCCC5)cc1,0.1
Brc1ccc2c(c1)C1CC(c3ccco3)=NN1C(c1ccccc1)O2 (stereo unspecified),5.71*
Cc1ccc(S(=O)(=O)N/N=C/c2ccc3ccccc3c2O)cc1,3.25*
O=C(COC(=O)c1ccc2cc(OC(=O)c3ccc(Cl)cc3)ccc2c1)c1ccc(Cl)cc1,2.5
CCOC(=O)c1c(C)oc(-c2ccc(Cl)cc2)c1S(=O)(=O)Nc1ccccc1,-0.14
CN1C(=O)CN(C2CCCCC2)C(=O)c2ccccc21,2.52
O=C(/C=C/OC(=O)c1ccc(Cl)cc1)c1ccc(Cl)cc1,0.32
O=C(Nc1ccc(N2CCOCC2)cc1)c1ccc(Oc2cc(Cl)cc(Cl)c2)o1,0.52
CCOC(=O)c1sc2ccc(NS(=O)(=O)c3ccc(C)cc3)cc2c1C,0.69
c1cc2c3c(cccc3c1)-c1nc3ccccc3nc1-2,-0.43
Cn1c(Cn2cc(C(F)(F)F)ccc2=O)n[nH]c1=S,-0.43
Cc1cc2nc(-c3cccc(N)c3C)oc2cc1C,3.03*
O=C(CN(Cc1ccccc1)Cc1ccccc1)N1c2ccccc2Sc2ccccc21,1.43
Cc1ccc(-n2c(=O)[nH]c3c(sc4nc(C)cc(C)c43)c2=O)cc1,3.39*
O=C(CSc1n[nH]c(=O)n1C1CC1)c1cc(-c2ccccc2)no1,-1.12
O=S(=O)(Nc1ccccc1N1CCOCC1)c1ccc(-c2ccccn2)s1,4.78*
SMILES,Dicer inh
CCOc1ccc(C2C(C(=O)OCCSCC)=C(C)NC3=C2C(=O)CCC3)cc1 (stereo unspecified),0.51
COc1ccc2[nH]c(C(=O)NCCNc3cccc(C(F)(F)F)n3)cc2c1,-1.07
CCn1c(SCC(=O)c2ccccc2)nc2sc3c(c2c1=O)CCC3,-1.03
COc1cc2nc(N3CCN(C(=O)c4ccco4)CC3)nc(N)c2cc1OC,0.19
Cc1ccc(-c2nc(NCCCN3CCOCC3)c3ccccc3n2)cc1,-0.32
Cc1cccc(N2C(=O)C3C(c4ccccc4)OC4(C(=O)c5ccccc5C4=O)C3C2=O)c1C (stereo unspecified),-1.46
O=C(CSc1nnc(-c2ccccc2)c(-c2ccccc2)n1)N1CCc2ccccc21,-0.32
Cc1ccc(S(=O)(=O)N/N=C/c2nccs2)cc1,-1.24
Cc1cc(=O)[nH]c(SCCOc2ccc(C)c(C)c2)n1,-1.29
CCCCCCc1c(O)nc(SCCN(C)C)[nH]c1=O,0.69
CCCCNCC(=O)c1c(N)n(C)c(=O)n(C)c1=O,2.4
O=C1Nc2ccccc2/C1=C/c1cnc(-c2ccccc2)[nH]1,3.3*
CSc1sc(C#N)c(C)c1-c1ccn(C(=O)c2cc(C(F)(F)F)cc(C(F)(F)F)c2)n1,0.69
COc1ccc(-c2c(C(F)(F)F)[nH]n3c(=O)cc(-c4cccc([N+](=O)[O-])c4)nc23)cc1,7.89
CCOc1ccc(C2CC(=O)C3=C(C2)NC(C)=C(C(=O)OCCOC)C3c2cccs2)cc1OC (stereo unspecified),-1.39
CCCOC(=O)C1=C(C)NC2=C(C(=O)CC(c3ccc(OC)cc3)C2)C1c1ccc(OC)cc1OC (stereo unspecified),-0.76
O=C(CC(=O)c1ccccc1O)c1ccc(Cl)cc1,-1.03
CCOC(=O)C1=C(C)Nc2nnnn2C1c1cc(OC)ccc1OC (stereo unspecified),1.64
CN1C(=O)C(O)(CC(=O)c2ccc3c(c2)OCO3)c2ccccc21 (stereo unspecified),1.78
COc1cc(N=C(N)N=C(N)N)cc(OC)c1,0.32
COCCOC(=O)C1=C(C)NC2=C(C(=O)CC(c3cccs3)C2)C1c1ccc(O)c(OC)c1 (stereo unspecified),2.55
CCOC(=O)c1c(NC(=O)Oc2ccccc2)sc2c1CCC2,-0.88
COC(=O)CSc1nc(N)nc(C)c1Cl,2.69
CCN(CC)Cc1cc(O)c(CN(CC)CC)cc1O,-2.04
COC(=O)c1c(C)oc(C)c1S(=O)(=O)N(C)C,-1.21
SMILES,Dicer inh
CC(C)NC(=O)c1nn2c(C(F)(F)F)cc(-c3cccs3)nc2c1Br,-0.6
CS(=O)(=NS(=O)(=O)c1ccccc1C(F)(F)F)c1ccc(Cl)cc1 (stereo unspecified),-0.05
COc1ccc(C(=O)CC2(O)C(=O)N(CCc3ccccc3)c3ccc(Br)cc32)cc1 (stereo unspecified),-0.4
C=CCn1c2ccc(Br)cc2c2cc(Br)ccc21,-0.79
C=CCOc1ccc(/C(O)=C2/C(=O)C(=O)N(CCCOC)C23C(=O)N(C)c2ccccc23)cc1 (stereo unspecified),3.56*
CC(C)CNc1nc(Oc2ccc(=O)n(C)n2)nc(N2CCOCC2)n1,1.64
Cc1cccc(NC(c2ccc(F)cc2)c2ccc3cccnc3c2O)n1 (stereo unspecified),8.89*
